Results reported in ChEMBL document CHEMBL4513216, “Probing the Open Global Health Chemical Diversity Library for Multistage-Active Starting Points for Next-Generation Antimalarials” (ACS Infect Dis, 2020).
Out of some 69,000 compounds screened, about 8,600 (12%) showed an effect of 50% or more. The entries come from a sample that favours strong results as a whole.

tested on: Plasmodium berghei; assay: Screen against P. berghei liver stage (PbLuc), transformed with Luciferase, at 10uM; assay type: functional, HepG2; settings: tested at 10 uM

Row | Structure (SMILES) | INHIBITION [%]
1 | O=C1CCNc2ccc(F)cc2CN1Cc1ccco1 | 1.8
2 | c1cc(CN2C[C@@H]3OCCN(CCN4CCCC4)[C@@H]3C2)cs1 | 11.3
3 | CC(C)[C@H]1CN(c2ccncc2)C[C@@H]1NS(=O)(=O)N(C)C | 76.8
4 | O=C(NCc1nnc2n1CCC2)c1cn(-c2cccc(Br)c2)nn1 | 35.7
5 | O=S(=O)(NCC1CCOC1)N1CCc2ccccc2C1 (configuration not stated) | 27.5
6 | O=C(NCCNC1CCCCC1)c1cccs1 | -2.11
7 | COCc1cc(N2CCN(C3CCCCC3)CC2)n2nccc2n1 | -9.29
8 | Cc1nnc(C2CCN(C(=O)c3ccc4nccnc4c3)CC2)s1 | 51.3
9 | Cc1ccc(C(=O)Nc2nn[nH]n2)s1 | 2.61
10 | Cc1nc(C(C)C)sc1C(=O)NCCSc1ccccn1 | -71.3
11 | CCC[C@@H]1CN(C(=O)c2ccccc2-c2ccccc2)C[C@H]1N(C)C | 31.7
12 | O=C(NC1(c2cccc(F)c2)CCOCC1)c1ccccn1 | 26.8
13 | CC(C)c1noc(-c2ccc(NCCCC3CCOC3)nc2)n1 (configuration not stated) | 43.9
14 | CCN(C(=O)C1Cc2cc(Cl)ccc2O1)C1CC1 (configuration not stated) | 38.3
15 | Cc1ccc(C(=O)Nc2cn[nH]c2)cc1F | 0.5
16 | Nc1nc(N2CCCC(COc3ccc(F)cc3)C2)c2nc[nH]c2n1 (configuration not stated) | 33.7
17 | COc1cc(C(=O)Nc2nc(C)no2)ccc1C | 63.6
18 | CSC1=Nc2c(cnn2-c2cccc(Cl)c2)C2=NCCCN12 | 79.7
19 | O=C(O)c1ccc2c(CN3CCOCC3)c[nH]c2c1 | 56.5
20 | CC(C)(C)Cc1nnc(NCc2ccsc2)o1 | 53.4
21 | CCc1cc(O)n2nc(C3CCN(C(=O)c4ccncc4)CC3)cc2n1 | 32.85
22 | CC1(C)O[C@@](C)([C@H]2CC3(CCN(c4cnccn4)CC3)CO2)CC[C@@H]1O | 30.55
23 | Cn1cccc1C(=O)N1CCC(c2nnc(Cn3ccnc3)n2C)CC1 | -10.3

Row | Structure (SMILES) | INHIBITION [%]
24 | Cc1cnc(C(=O)N2CCC3(CCN3Cc3ccc(F)cc3)C2)cn1 (configuration not stated) | 53.9
25 | Cc1nc(C)c(C(=O)N2CCc3nnc(C4CCCN4C)n3CC2)s1 (configuration not stated) | -14.6
26 | CC(C)NC(=O)N1CC[C@@H]2[C@@H]1CC(=O)N2Cc1cccnc1 | 6.27
27 | COCCN1CCO[C@@H]2CN(Cc3cc(OC)cc(OC)c3)C[C@@H]2C1 | 39.3
28 | CC(C)CN(CC(O)c1ccccc1)C(=O)NC(C)C (configuration not stated) | 40.9
29 | Cc1nn(C)c2c(NCc3ccccn3)nc(C(C)C)nc12 | 33.7
30 | CCc1c(O)nc2nc(N3CCCC3)nn2c1C | 44.1
31 | CC(=O)NCCNC(=O)CN1CCCC1Cn1nc(C)nc1C (configuration not stated) | 1.56
32 | COc1ccccc1-c1cc(C(=O)N2CCCC2)c2cnn(C)c2n1 | 44.1
33 | CC(=O)Nc1nc(C(=O)NCCOc2ccc(C)cc2)cs1 | 49.2
34 | O=C(CNc1ccc(OC2CCOC2)cc1)NCc1cccs1 (configuration not stated) | 59.8
35 | CN1CCN(C2CCN(CCOc3ccccc3F)CC2)C1=O | -22.9
36 | Cc1nc(C)n(C2CCCN(C(=O)c3sccc3C)C2)n1 (configuration not stated) | -19.6
37 | CCN1CC(C(=O)N(C)Cc2cc3cc(F)ccc3[nH]2)CC1=O (configuration not stated) | -14.1
38 | O=S(=O)(NCc1cccnc1OC1CCCC1)N1CCOCC1 | 16.3
39 | CCc1ccc2nc(NCCOCCO)cc(C)c2c1 | -46.7
40 | Cc1noc(C)c1CN1CCC2(CC1)CN(c1ccccn1)CCO2 | -40.4
41 | COc1ccc(-c2nc(C#N)c(N(C)C)o2)cc1OC | -34.9
42 | c1cc(CNCc2ccnc(N3CCCC3)c2)c2c(c1)OCCO2 | 44.4
43 | CCn1ccnc1CNCC(c1ccc(C)s1)N1CCOCC1 (configuration not stated) | 60.3
44 | CC(=O)Nc1nc(CN(C)C2CCCN(c3cccnn3)C2)cs1 (configuration not stated) | 31.2
45 | Cn1ccc(C(=O)N2CCCC2c2cc(CO)[nH]n2)n1 (configuration not stated) | 14.385
46 | Cc1nc2ccccn2c1CN1C[C@@H](CN2CCOCC2)[C@@H](CO)C1 | 12.8

Row | Structure (SMILES) | INHIBITION [%]
47 | Cc1nc(N2CCCC2)ncc1C(=O)Nc1ccc(Br)cc1 | -10.2
48 | CCC(=O)N1C[C@@H]2CCN(c3cnccn3)C[C@@H]2C1 | -18.4
49 | O[C@@H]1CN(CC2=Cc3cc(Cl)ccc3OC2)CC[C@H]1N1CCCCCC1 | 31.9
50 | Cn1cnc2c1CCN(Cc1nc(-c3ccsc3)no1)C2 | 52.7
51 | O=C(C1=CCCCC1)N1CCO[C@H]2[C@H](Oc3ccccn3)CC[C@@H]21 | 27.6
52 | Cc1csc([C@H]2C[C@@H]3CCN(C(=O)c4ccnnc4)C[C@H]3O2)n1 | 4.61
53 | CC1(C)[C@@H]2CC=C(CN3CCCn4nc(C(=O)O)cc4C3)[C@H]1C2 | 65.6
54 | CC(C)(C)c1n[nH]c(C2CN(CCc3cccs3)CCO2)n1 (configuration not stated) | 37.3
55 | Cc1ccc(-c2nnc(CN3CC(n4cc(C)cn4)C3)o2)cc1 | -9.72
56 | O=C(c1ccncc1)N1CCN2C[C@H](Oc3cncnc3)C[C@H]2C1 | 23.3
57 | O=C1CCC2(CCN(S(=O)(=O)c3ccccc3)CC2)N1CC1CC1 | -51.6
58 | COc1cccc(-c2ccc3nc(C4CCN(C(C)=O)CC4)nn3c2)c1 | 56.4
59 | N#CCSCCCN1CCCN(C(=O)c2ccccc2)CC1 | 50.1
60 | Cc1cc(C)c2cc(C(=O)N3CCNC(=O)C3)[nH]c2c1 | 14.3
61 | CCS(=O)(=O)N1Cc2ncn(CC3CC3)c2C(COCC2CC2)C1 (configuration not stated) | 9.51
62 | O=C(NCC1CCC2(CC1)OCCO2)c1cccc(-n2cccn2)c1 | 30.2
63 | CCCn1ncc(CN2CCCC(C(=O)c3ccc(SC)cc3)C2)c1C (configuration not stated) | 83.9
64 | CC(=O)N1CC[C@@]2(O)CCCC[C@H]2[C@@H]1c1ccc2c(c1)OCO2 | 52.1
65 | CCc1c(-c2ccccc2)nc2c(c(C)c(C)n2CCN(C)C)c1N | 45
66 | CC(C)NC(=O)[C@H]1C[C@@H]2[C@@H](C1)OCCN2Cc1nccs1 | 16.9
67 | COCCC(=O)N1CCC2(COCc3cnc(NCC4CC4)nc32)C1 (configuration not stated) | 61.5
68 | CNC(=O)C1(c2cnccn2)CCCN1C(=O)c1cccc(F)c1 (configuration not stated) | 1.5
69 | CN(CC1(CO)CCC1)C(=O)C1CCC(=O)N(Cc2ccc(Cl)cc2)C1 (configuration not stated) | 49

Row | Structure (SMILES) | INHIBITION [%]
70 | Cc1nn(C)c(Cl)c1S(=O)(=O)N(C)C | 12.3
71 | Cc1ncccc1O[C@H]1CCN(C(=O)c2cccs2)CC[C@@H]1O | 23.3
72 | Cc1cc(C)n(CC2CCCN2C(=O)c2ccc3c(c2)OCO3)n1 (configuration not stated) | 52.1
73 | CS(=O)(=O)CCSc1nnc(Cc2ccccc2F)o1 | 52.6
74 | Cc1nnc(C(C)N2CCN(Cc3ccc(C(F)(F)F)cc3)CC2)o1 (configuration not stated) | -43.5
75 | Cc1cccc(OCCC(=O)N(C)CCNS(C)(=O)=O)c1C | 7.11
76 | CCOCc1ncn2c1CN(C(=O)Nc1ccc(CC)cc1)CC2 | -9.26
77 | CCOc1ccc(Cl)c(C(=O)N2CCCC(c3ccn[nH]3)C2)n1 (configuration not stated) | -10.1
78 | CC(C)N(Cc1ccccc1)C(=O)NCCNC(=O)c1cccnc1 | -17.8
79 | Cc1nn(C)c(N(C)C)c1CNCCOc1ccc2c(c1)OCO2 | -20.893
80 | CN(C)C(C(=O)N1CCSCC1)c1ccccc1F (configuration not stated) | 32.8
81 | CCC(=O)N1CC[C@H]2[C@H](C[C@@H](Cn3cccn3)N2c2nccs2)C1 | 21.6
82 | CCCc1cc(NC(=O)c2ccc(Cl)c(N3CCNC3=O)c2)n[nH]1 | -26.4
83 | CSc1nccc(N2CCC(=O)N(CC3CC3)C(C(C)C)C2)n1 (configuration not stated) | 7.43
84 | N#Cc1cn(C2CC2)c(=O)n(CC(O)c2ccc(F)cc2)c1=O (configuration not stated) | 35.85
85 | COc1ccc2cc(C3CN(C(=O)CCNC(C)=O)CCO3)ccc2c1 (configuration not stated) | 81.9
86 | CCc1nnc2n1CCN(C(=O)CCc1ccc(C)c(Cl)c1)C2 | -27
87 | CNC(=O)N1CC[C@@H]2CN(Cc3cccc(OC)c3)S(=O)(=O)[C@@H]2CC1 | 63.8
88 | Cc1ccc(CN(Cc2ccncc2)C2CC(C)(C)NC(C)(C)C2)o1 | 7.05
89 | Cc1cc(C)n(CC2CCCCN2CC(=O)Nc2nnc(C)s2)n1 (configuration not stated) | -16.5
90 | CN(Cc1ccccc1NCc1cscn1)C(=O)c1cccs1 | 20.6
91 | COCCN(CCOC)Cc1nc2c(cnn2C)c(=O)[nH]1 | 27.8
92 | Cc1ccc(CN(CCCO)Cc2nc3ccccc3[nH]2)s1 | 29.1

Row | Structure (SMILES) | INHIBITION [%]
93 | CCOc1cc(CNCc2cnc(C)cn2)c(Cl)cc1OC(C)C | 63.5
94 | c1cc(-c2nccn2CCc2nc3c(s2)CCC3)ccn1 | 11.6
95 | CNc1ncc(CN2CCC(c3nnsc3S(C)(=O)=O)CC2)cn1 | 21.9
96 | CCc1ccc(C(=O)N2CCN(c3nc(C)cc(OC)n3)CC2)o1 | 19.2
97 | COCCN(CCOC)c1nc2c(s1)c(C)nn2C | 65.6
98 | Cc1nc(C2CCCNC2)cc(N(Cc2c(C)nn(C)c2C)C2CC2)n1 (configuration not stated) | -21.5
99 | CCCS(=O)(=O)N1C[C@@H]2COC[C@]2(CN2CCOCC2)C1 | 6.83
100 | CC(=O)NCCC1CCCCN1S(=O)(=O)c1ccc2ccccc2c1 (configuration not stated) | 29
101 | Cc1ccnc(N2CCN(Cc3ccccc3)CC(O)C2)c1 (configuration not stated) | 43.9
102 | Cc1ccc(C)c(NC(=O)c2n[nH]c(-n3cnnc3)n2)c1 | 36.3
103 | C1CC(NCc2nnc(C3CC3)o2)CN(Cc2noc(C3CC3)n2)C1 (configuration not stated) | -19.9
104 | Cc1cccc(-c2noc(CN3CCCC3Cn3cncn3)n2)c1 (configuration not stated) | 19.4
105 | Cc1nc(CN2CCCC(Cn3cc(CCO)nn3)C2)c[nH]1 (configuration not stated) | 18.5
106 | CC(C)Cc1cc(-c2cc(-c3ccc[nH]3)nc(N)c2C#N)n[nH]1 | 48.8
107 | CN(C)C(=O)N1C[C@@H]2COC[C@]2(c2nnc(C3CC3)o2)C1 | 54.7
108 | CCC(C)(C)CC(=O)NC(C)C(=O)Nc1ccc(-n2cncn2)cc1 (configuration not stated) | 26
109 | Cn1nc(CN2CCCCC2)c2c1CN(C(=O)Nc1cccc(F)c1)C2 | 79.6
110 | O=C(c1ccnc(-n2ccnc2)c1)N1CCCC(n2cccn2)C1 (configuration not stated) | 36.1
111 | Cc1occc(=O)c1OCc1noc(C(=O)NCC2CC2)n1 | 33.5
112 | CCC(C(=O)N(C)Cc1cc(COC)[nH]n1)n1cccn1 (configuration not stated) | -29.2
